# Results: PubChem BioAssay (NCATS)
# Results filed as inconclusive are left out. A call without a number means that no potency is given here. Activity calls are given as the source filed them. Calls come from the whole dose curve; as a rule, active = well fitted inhibition curve with a large enough effect; inconclusive = small, poorly fitted or top-dose-only effect; inactive = flat fitted curve, though single readings scatter.
# Assays:
# [1] = system: CRL-7250; assay: qHTS assay to identify novel small-molecules to repurpose for Merkel cell carcinoma treatment (AID 1296009); details: MCC and control cell lines, CellTiter-Glo viability, 72 h
# Method in brief: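 Cells were treated for 72 hr at 37 degree celsius with compounds in 8- or 11-point dose response. Viability was read by CellTiter-Glo luminescence, normalized to no-cell (cytotoxicity) and DMSO controls.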
# [2] = system: PAD; assay: qHTS profiling for inhibitors of Plasmodium falciparum proliferation (AID 504749); details: P. falciparum in erythrocytes, SYBR Green DNA, 72 h; series mostly up to 28.7 µM
# Method in brief: (§1)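 P. falciparum-infected erythrocytes (0.3% parasitemia, 2.5% hematocrit) incubated with compound 72 h at 37 C, 5% CO2. Parasite DNA detected by SYBR Green after lysis, overnight at room temperature; normalised to 0.29 uM artemisinin and DMSO.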
# [3] = system: PC15; assay: as above; details: P. falciparum in erythrocytes, SYBR Green DNA, 72 h; series mostly up to 28.7 µM
# Method in brief: as §1
# [4] = system: PC26; assay: as above; details: P. falciparum in erythrocytes, SYBR Green DNA, 72 h; series mostly up to 28.7 µM
# Method in brief: as §1
# [5] = system: PC49; assay: as above; details: P. falciparum in erythrocytes, SYBR Green DNA, 72 h; series mostly up to 28.7 µM
# Method in brief: as §1
# [6] = system: SC27B; assay: as above; details: P. falciparum in erythrocytes, SYBR Green DNA, 72 h; series mostly up to 28.7 µM
# Method in brief: as §1
# [7] = system: TAB109; assay: as above; details: P. falciparum in erythrocytes, SYBR Green DNA, 72 h; series mostly up to 28.7 µM
# Method in brief: as §1
# [8] = system: TAB113; assay: as above; details: P. falciparum in erythrocytes, SYBR Green DNA, 72 h; series mostly up to 28.7 µM
# Method in brief: as §1
# [9] = system: TAB165; assay: as above; details: P. falciparum in erythrocytes, SYBR Green DNA, 72 h; series mostly up to 28.7 µM
# Method in brief: as §1
# [10] = system: W2; assay: as above; details: P. falciparum in erythrocytes, SYBR Green DNA, 72 h; series mostly up to 28.7 µM
# Method in brief: as §1
# [11] = at 44.8 µM (top of the series) unless noted
# Note: nearly all actives have a fitted effect of over 60% in size.
smiles,measurement,setting,value
O=C1CN(/N=C/c2ccc([N+](=O)[O-])o2)C(=O)N1,outcome,[1]; [11],inactive
O=C(N[C@H](CO)[C@H](O)c1ccc([N+](=O)[O-])cc1)C(Cl)Cl,outcome,[1]; [11],inactive
CCC[C@@H]1C[C@@H](C(=O)N[C@@H]([C@H]2O[C@H](SC)[C@H](O)[C@@H](O)[C@H]2O)[C@@H](C)O)N(C)C1,outcome,[1]; [11],inactive
NC(=O)NS(=O)(=O)c1ccc(Cl)cc1,outcome,[1]; [11],inactive
CC(=O)[C@H]1CC[C@H]2[C@@H]3C[C@H](C)C4=CC(=O)CC[C@]4(C)[C@H]3[C@@H](O)C[C@]12C,outcome,[1]; [11],inactive
Cc1cnc(NC(=O)C2=C(O)c3ccccc3S(=O)(=O)N2C)s1,outcome,[1]; [11],inactive
CC(C(=O)O)c1ccc2c(c1)CC(=O)c1ccccc1S2 (stereo not drawn),outcome,[1]; [11],inactive
Nc1ccc(S(=O)(=O)Nc2ccccn2)cc1,outcome,[1]; [11],inactive
C=CCc1ccc(O)c(OC)c1,outcome,[1]; [11],inactive
CCOC(=O)C1=C(C)NC(C)=C(C(=O)OC)C1c1cccc([N+](=O)[O-])c1 (stereo not drawn),outcome,[1]; [11],inactive
O=C(O)Cc1cccc2ccccc12,outcome,[1]; at 44.8 µM (top of the series),inactive
same,outcome,[1]; at 92 µM (top of the series),inactive
CCOC(=O)C(O)c1ccccc1 (stereo not drawn),outcome,[1]; [11],inactive
Nc1cc(=O)[nH]c(N)n1,outcome,[1]; [11],inactive
CCCCN(CCCC)CCCOC(=O)c1ccc(N)cc1,outcome,[1]; [11],inactive
CN1CCN(C(=O)C2CCCCC2)CC1,outcome,[1]; [11],inactive
O=C(O)Cc1ccc(OCCNC[C@H](O)c2ccccc2)cc1,outcome,[1]; [11],inactive
O=C(Oc1ccccc1)c1ccccc1O,outcome,[1]; [11],inactive
Cc1ccc(S(=O)(=O)NC(=O)NC2CCCCC2)cc1,outcome,[1]; [11],inactive
CC(C)(C)NCC(O)COc1cccc2c1C[C@H](O)[C@H](O)C2 (stereo partly drawn),outcome,[1]; [11],inactive
COc1cc(OC)c(C(=O)CCCN2CCCC2)c(OC)c1,outcome,[1]; [11],inactive
COCCCOc1ccnc(CS(=O)c2nc3ccccc3[nH]2)c1C (stereo not drawn),outcome,[1]; [11],inactive
COc1cc(C(=O)NS(=O)(=O)c2ccccc2C)ccc1Cc1cn(C)c2ccc(NC(=O)OC3CCCC3)cc12,outcome,[1]; [11],inactive
CC1(COc2ccc(CC3SC(=O)NC3=O)cc2)CCCCC1 (stereo not drawn),outcome,[1]; [11],inactive
O=C(OOC(=O)c1ccccc1)c1ccccc1,outcome,[1]; [11],inactive
Cc1cnc(NS(=O)(=O)c2ccc(N)cc2)nc1,outcome,[1]; [11],inactive
O=c1[nH]c(=O)n([C@H]2C[C@H](O)[C@@H](CO)O2)cc1I,outcome,[1]; [11],inactive
CN1C(=O)C(O)N=C(c2ccccc2)c2cc(Cl)ccc21 (stereo not drawn),Potency,[2],inactive
same,Potency,[3],inactive
same,Potency,[4],inactive
same,Potency,[5],inactive
same,Potency,[6],inactive
same,Potency,[7],inactive
same,Potency,[8],inactive
same,Potency,[9],inactive
same,Potency,[10],inactive
CCCCCCCC/C=C/C(=O)O,outcome,[1]; [11],inactive
COc1ccc(C(=O)c2ccccc2O)c(O)c1,outcome,[1]; [11],inactive
